# PHOSPHO1 block – PHOSPHO1 (human) inhibition | Q8TCT1 | actives 1.1% (n = 290,000) | inhibition, % at 13.3 µM | recombinant PHOSPHO1, absorbance phosphatase assay; in the data active = inhibition above about 60%
# PABP FP inh – PABP-poly(A) binding inhibition. P11940. PABP-poly(A) RNA binding, fluorescence polarization. calls only at 35 µM. actives 1% (n = 290,000);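 also: calls also rest on retests at 20 µM and on dose response follow-up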
# A3A deaminase – inhibitors of human APOBEC3A DNA deaminase; actives 0.41% (n = 330,000); AID 493011; recombinant A3A, FAM/TAMRA ssDNA deamination fluorescence; P31941; inhibition, % at 20 µM;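 active = at least 40% inhibition at 20 µM here, with at most 30% in a related deaminase screen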;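 also: plate controls were A3A with DMSO for no effect and wells lacking A3A enzyme for full effect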
# eIF4H FP inh – inhibitors of RNA binding by human eIF4H; inhibition, % at 35 µM; actives 0.94% (n = 290,000); eIF4H fluorescence polarization binding assay;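 also: calls also rest on retests at 20 µM and on dose response follow-up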
# A3G deaminase – APOBEC3G (human) deaminase inhibition; Q9HC16; recombinant A3G, ssDNA deamination FAM/TAMRA fluorescence; inhibition, % at 20 µM; actives 0.28% (n = 330,000);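 active = inhibition of at least 40% at 20 µM, with no more than 30% in the related APOBEC3A deaminase screen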;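 also: plate controls were DMSO wells with A3G for no effect and wells lacking A3G enzyme for full effect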
# Target sequence (Q9HC16 whole entry, looked up): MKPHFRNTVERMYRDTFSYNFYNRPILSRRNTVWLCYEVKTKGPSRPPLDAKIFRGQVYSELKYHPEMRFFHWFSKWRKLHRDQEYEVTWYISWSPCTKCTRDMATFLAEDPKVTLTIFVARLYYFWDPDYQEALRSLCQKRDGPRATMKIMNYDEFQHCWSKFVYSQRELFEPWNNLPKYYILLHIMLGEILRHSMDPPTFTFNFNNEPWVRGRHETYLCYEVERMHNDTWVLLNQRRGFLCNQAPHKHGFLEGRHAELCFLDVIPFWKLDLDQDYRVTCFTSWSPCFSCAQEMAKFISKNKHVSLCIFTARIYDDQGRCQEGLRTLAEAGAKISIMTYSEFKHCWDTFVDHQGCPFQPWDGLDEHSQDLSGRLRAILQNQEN
# PABP1 MLLE inh – blocks PAM2 peptide binding to the PABP1 MLLE domain; actives 0.36% (n = 360,000); GST-MLLE / FITC-PAM2 fluorescence polarization; P11940; inhibition, % at 20 µM; in the data active = inhibition above about 35%, passing the limit was not always enough;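 also: plate controls were DMSO wells with GST-MLLE for no effect and wells lacking GST-MLLE protein for full effect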
# A3G conf – APOBEC3G (human) deaminase inhibition, confirmed; inhibition, % at 20 µM; AID 493152; recombinant A3G ssDNA deaminase, UDG/FAM-TAMRA fluorescence; actives 72% (n = 890); shares compounds with A3G deaminase;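 active = inhibition reaching a set limit in any replicate at 20 µM, the limit being 80% of the first screen's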
# UDG A3G counter – E. coli UDG inhibition in APOBEC3G counter-screen | AID 504715 | 710 tested, under 10 active | inhibition, % at 20 µM | shares compounds with A3G deaminase | UDG counterscreen, FAM/TAMRA oligo fluorescence;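 active = compounds giving 40% or more inhibition at 20 µM in any one of the three replicates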;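 also: plate controls were DMSO wells with UDG and oligo for no effect and DMSO wells lacking both for full effect; inhibitors lower the FAM signal released by uracil excision and alkaline cleavage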
# * marks the source's active call; other numbers are inactive results; i = inactive; ? = inconclusive; · = not tested or not shown; + = active, no number. Hits are enriched below; roughly 2.6% of the tested compounds scored in any of these assays. Unless noted, no rule for the calls is given here.
SMILES,PHOSPHO1 block,PABP FP inh,A3A deaminase,eIF4H FP inh,A3G deaminase,PABP1 MLLE inh,A3G conf,UDG A3G counter
CC1CN(S(=O)(=O)N2CCOCC2)CCN1S(=O)(=O)N1CCOCC1 (centres undefined),38.5,i,-1.5,3.5,-3.1,7.6,·,·
C=C(C)C(=O)Nc1cccc(C2=NOC3(C2)C[C@@H](C(N)=O)N(C(=O)/C=C/C=C/C)C3)c1 (some centres undefined),13.3,+,18.4,93.0*,89.4*,-2.2,93.4*,-2.8
COC(=O)c1sc(NC(=O)c2cc(-c3ccccc3)nc3ccccc23)c(C#N)c1C,96.2*,i,0.4,-11.6,63.6*,8.3,57.7*,3.1
CC12CCC(=O)C=C1CCC1C2CCC2(C)C1CCC2(O)C(=O)CO (centres undefined),·,·,0.3,·,-6.7,7.2,·,·
CCOC(=O)C(C)On1c(-c2ccccc2)nc2ccc([N+](=O)[O-])cc21 (centres undefined),0.9,i,-3.4,-2.6,-2.8,14.5,·,·
COc1cc(C(C)=O)ccc1OCC(O)CNCC(O)c1ccccc1 (centres undefined),35.6,i,-2.6,9.4,-4.7,-9.5,·,·
Cc1ccc(-n2c(N)c(C(N)=O)sc2=S)cc1,92.8*,i,1.0,6.8,58.2*,32.3,57.9*,-1.1
CC(C)(C)OC(=O)NCCc1n[nH]c(=S)o1,27.7,i,-3.7,5.0,-12.7,-72.0,·,·
CC(C)c1ccc(NC(=S)NNC(=O)C2CC2)cc1,-62.6,i,0.8,6.1,-2.7,-9.2,·,·
CCOC1=C2CN(S(=O)(=O)c3ccc(C)cc3)[C@H](c3cccc(Cl)c3)C[C@@H]2N(S(=O)(=O)c2ccccc2[N+](=O)[O-])[C@H](c2ccccc2)C1,·,·,·,·,·,11.9,·,·
O=S(=O)(c1cccs1)N1CN(Cc2ccco2)c2nc3ccccc3nc21,41.8,?,-2.5,?,-1.8,-13.4,·,·
COc1ccc(CNC(=O)CNC(=O)CNS(=O)(=O)c2ccc(C)c(C)c2)cc1,27.5,i,-3.2,6.5,-7.9,-0.3,·,·
Cc1ccc(C)c(Nc2cc(C)nc3ccccc23)c1,·,·,3.1,·,4.4,11.8,·,·
Cn1c(Oc2ccncc2)nc2cc(-c3ccsc3)sc2c1=O,·,·,·,·,·,5.7,·,·
O=C(CN1CCN(c2ccc(O)cc2)CC1)Nc1ccc2c(c1)OCCO2,22.8,i,1.7,4.0,61.7*,11.9,0.8,·
CN(C)S(=O)(=O)c1cccc(-n2sc3ccccc3c2=O)c1,5.5,i,-3.2,-7.6,85.3*,29.4,93.4*,-1.9
S=c1[nH]nc(-c2ccco2)n1-c1ccc(Br)cc1,·,·,-0.9,·,42.0*,-13.4,69.0*,-3.4
CCOC(=O)/C=c1\s/c(=C(\C#N)C(=O)NC)n(-c2ccccc2)c1=O,11.0,i,-1.2,39.8,-3.9,5.1,·,·
CCOC(=O)c1c(N)sn(-c2ccccc2C)c1=S,96.0*,i,-20.8,-6.8,57.0*,20.4,53.8*,-0.3
C=C(C)C(=O)Nc1cccc(C2=NOC3(C2)C[C@H](C(N)=O)N(C(=O)CC#N)C3)c1 (some centres undefined),30.9,i,10.2,89.2*,74.2*,·,73.2*,·
CCOC(=O)c1sc(N)c(C(=O)Nc2ccccc2OC)c1C,-71.2,i,-0.6,-6.3,51.1*,22.3,67.3*,-3.1
CCc1ccc(N2CSC3=C(C#N)C(c4cccs4)CC(=O)N3C2)cc1 (centres undefined),72.6*,i,16.4,48.2,49.2*,-25.0,50.1*,-2.0
Cc1cc(-c2n[nH]c(=S)n2/N=C/c2ccccc2[N+](=O)[O-])n[nH]1,-17.4,i,-5.5,-0.4,60.8*,-29.8,82.5*,-2.2
Cc1cc(-c2n[nH]c(=S)n2-c2ccc(F)cc2)nn1C,-67.9,i,3.2,6.4,62.6*,-8.8,59.9*,-3.7
CCN(CC)c1ccc(NC(=O)c2ccc(=O)[nH]c2)cc1S(=O)(=O)Nc1ccccc1OC,17.2,i,-1.3,3.5,55.6*,26.8,37.8*,-3.1
SMILES,PHOSPHO1 block,PABP FP inh,A3A deaminase,eIF4H FP inh,A3G deaminase,PABP1 MLLE inh,A3G conf,UDG A3G counter
CCC1CCc2c(sc(NC(=O)c3cnccn3)c2C(N)=O)C1 (centres undefined),-78.1,i,-1.8,8.7,57.9*,30.5,21.9,19.2
Cc1ccc(C(=O)NCCCNCCCNC(=O)c2ccc(C)nc2)cn1,2.0,i,-2.4,-2.2,-1.5,1.9,·,·
COc1ccccc1N(C(=O)c1ccncc1)c1nc(-c2ccc([N+](=O)[O-])cc2)cs1,-17.2,i,-3.2,0.1,-5.6,-4.2,·,·
O=C(CN(CC(=O)N1CCOCC1)S(=O)(=O)c1ccc(Br)s1)N1CCOCC1,·,·,-1.1,·,46.3*,29.6,58.3*,-1.8
Cc1ccccc1NC(=O)Cn1nnc2ccccc21,-17.5,i,-2.5,-1.1,50.2*,-6.4,-8.1,-5.5
O=C(Nc1cc(S(=O)(=O)N2CCOCC2)ccc1N1CCCCC1)c1cc(-c2ccccn2)nc2ccccc12,-65.2,i,4.0,-7.5,53.1*,27.1,57.6*,-2.2
Cc1noc(C)c1C(=O)NNc1ccc(C(C)C)cc1,-19.0,i,-2.5,-0.2,45.7*,11.0,14.6,-2.3
O=c1c2ccccc2[nH]c(=S)n1CC1CCCO1 (centres undefined),·,·,0.9,·,2.8,-49.3,·,·
CCN(C(=S)NC(=O)CCc1ccccc1)c1ccccc1,7.4,i,-2.0,-6.3,-9.0,29.0,·,·
C=C(C)C(=O)Nc1cccc(C2=NOC3(C2)C[C@@H](C(N)=O)N(C(=O)CC(c2ccccc2)c2ccccc2)C3)c1 (some centres undefined),4.5,+,24.0,89.7*,69.9*,2.0,71.2*,2.9
Cc1cc(CC(=O)O)n(C)c1C(=O)c1ccc(Cl)cc1,·,·,-0.8,·,-10.4,-8.7,·,·
CC1(C)OC(=O)C(=Cc2ccc(-c3ccc(S(N)(=O)=O)cc3)o2)C(=O)O1,-26.2,i,18.0,39.8,40.4*,-1.3,46.8*,·
C=C(C)C(=O)Nc1cccc(C2=NOC3(C2)C[C@H](C(N)=O)N(C(=O)CC)C3)c1 (some centres undefined),26.5,i,8.9,91.6*,87.7*,10.0,92.2*,·
Cc1cc(-c2n[nH]c(=S)n2/N=C/C=C/c2ccccc2)n[nH]1,49.3,i,-1.9,0.6,46.5*,-19.6,72.1*,1.1
COC(=O)CC1Oc2ccccc2N(Cc2ccccc2)C1=O (centres undefined),6.1,i,7.2,-1.4,16.0,20.7,·,·
CCOc1cccc2cc(C(=O)NCc3ccc(F)cc3)c(=N)oc12,31.3,i,-0.7,-9.6,-1.8,-118.9,·,·
CC(C)(C)NC(=O)c1cccc(NC(=O)c2cccc(O)c2)c1,36.6,i,-2.3,-3.4,-8.8,2.5,·,·
Cc1cccc(NC(=O)Nc2c(C)n(C)n(-c3ccccc3)c2=O)c1,·,i,-4.8,6.6,-12.0,-4.8,·,·
CC(/C=N/n1c(-c2cc(C)[nH]n2)n[nH]c1=S)=C\c1ccco1,35.8,i,5.5,80.9,60.8*,-8.9,72.8*,2.5
Cc1cccc(C)c1OCC(=O)NNC(=O)CNC(=O)c1ccc(OC(F)F)cc1,·,·,0.0,·,2.9,11.6,·,·
Nc1ccn([C@@H]2O[C@H](CNCc3cc(Cl)ccc3OCc3ccc(Cl)cc3)[C@@H](O)[C@H]2O)c(=O)n1,·,·,·,·,·,-6.1,·,·

# Source: PubChem BioAssay (Sanford-Burnham Center for Chemical Genomics)
